Values without a mark were called inactive. Records with an inconclusive call do not appear. A call without a number means that no potency is given here. Activity calls are given as the source filed them. Unless noted, the call rests on the fitted dose curve; in most records, active means well fitted curve in the direction sought with a large enough effect in the repeat runs; inconclusive means weak or mixed curves; inactive means no such curve, though single readings can be large; an effect the other way counts as inactive or inconclusive.
Experiments:
[1] = A CellTox Green Cytotoxicity Assay to monitor cytotoxicity in HEK293 cells - 32 hour (AID 1224881); further: nearly all actives have a fitted effect of over 40% in size; further: potency means the concentration at half of the fitted maximal effect
Summary of the method: (§1)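 Nonlytic real-time cytotoxicity: HEK293 + CellTox Green reagent plated, 5 h preincubation, pintool compound addition (23 nL in DMSO), 37 C for 40 h, fluorescence measured at successive time points.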

[2] = A CellTox Green Cytotoxicity Assay to monitor cytotoxicity in HEK293 cells - 8 hour (AID 1224884); further: nearly all actives have a fitted effect of over 35% in size; further: potency means the concentration at half of the fitted maximal effect
Summary of the method: as §1

[3] = qHTS RealTime-Glo MT Cell Viability Assay in HepG2 cells - 16 hour (AID 1224885); further: nearly all actives have a fitted effect of over 50% in size
Summary of the method: (§2)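 HepG2 cells were seeded at 600 cells/well together with NanoLuc luciferase and a cell-permeant prosubstrate, preincubated 5 h at 37 C/5% CO2, then pin-dosed with compounds in DMSO. Nonlytic luminescence from viable cells was read at each time point.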

[4] = A CellTox Green Cytotoxicity Assay to monitor cytotoxicity in HEK293 cells - 16 hour (AID 1224888); further: nearly all actives have a fitted effect of over 35% in size; further: potency means the concentration at half of the fitted maximal effect
Summary of the method: as §1

[5] = qHTS RealTime-Glo MT Cell Viability Assay in HepG2 cells - 0 hour (AID 1224889); further: nearly all actives have a fitted effect of over 50% in size
Summary of the method: as §2

[6] = A CellTox Green Cytotoxicity Assay to monitor cytotoxicity in HepG2 cells - 8 hour (AID 1224890); further: nearly all actives have a fitted effect of over 45% in size; further: potency means the concentration at half of the fitted maximal effect
Summary of the method: (§3)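 Read-out is fluorescence of a cyanine dye excluded from live cells that stains DNA of dead HepG2 cells, with signal proportional to cytotoxicity. Plates were read at 0, 8, 16, 24, 32 and 40 h after compound addition.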

[7] = qHTS assay to identify small molecule antagonists of the androgen receptor (AR) signaling pathway using the MDA cell line in the presence of 0.5 nM R1881 - cell viability counter screen (AID 1259242); further: nearly all actives have a fitted effect of over 45% in size
Summary of the method: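 Counter screen for cytotoxicity run in the same wells as the AR antagonist reporter screen: MDA-kb2 cells were treated 16 hr with test compounds and 0.5 nM R1881, then live-cell protease activity was measured by fluorescence.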

[8] = qHTS assay to identify small molecule HDAC inhibitors (AID 1259364); further: top concentration of the series differs between compounds; nearly all actives have a fitted effect of over 45% in size
Summary of the method: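 Luminescence from a cell-permeant luminogenic class I/II HDAC substrate reports endogenous deacetylase activity in intact HCT-116 cells treated with compounds for 2 h.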

[9] = qHTS assay to identify small molecule HDAC inhibitors - cell viability counter screen (AID 1259365); further: series mostly up to about 92 µM; nearly all actives have a fitted effect of over 50% in size
Summary of the method: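 Viability readout: CellTiter-Glo luminescence. Wild-type HCT-116 cells, 2hr compound treatment following overnight attachment at 37 C.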

[10] = qHTS assay to identify small molecule antagonists of the sonic hedgehog signaling (Shh) pathway - cell viability counter screen (AID 1259367); further: nearly all actives have a fitted effect of over 55% in size
Summary of the method: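 Seed 3T3 Gli1-Luc cells at 2,000 per well; incubate 4 hr; add compound in DMSO, then conditioned medium; incubate at 37C with 5% CO2; add CellTiter-Fluor after 23 hr; read fluorescence 1 hr later.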

[11] = qHTS assay to identify small molecule agonists of the sonic hedgehog signaling (Shh) pathway (AID 1259368; calls by dose curve;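 further: NIH/3T3-derived 3T3Gli1-Luc cells carrying a stable Gli1-driven firefly luciferase reporter; series mostly up to about 92 µM; nearly all actives have a fitted effect of over 15% in size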)
Summary of the method: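 3T3Gli1-Luc (NIH/3T3 clone, stable Gli1-Luc); 4 hr pre-incubation, then cpd in DMSO 24 hr, 37 C/5% CO2; luciferase reagent 30 min RT; luminescence.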

[12] = qHTS RealTime-Glo MT Cell Viability Assay in HEK293 cells - 8 hour (AID 1224887); further: nearly all actives have a fitted effect of over 50% in size; further: potency means the concentration at half of the fitted maximal effect
Summary of the method: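 Cells were seeded together with NanoLuc luciferase and a prosubstrate that viable cells reduce to a luciferase substrate. After a 5 h incubation at 37 C/5% CO2, compounds were added and luminescence was measured repeatedly during 40 h of treatment.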

[13] = qHTS assay to identify small molecule antagonists of the estrogen receptor alpha (ER-alpha) signaling pathway using the BG1 cell line in the presence of 0.1 nM 17-beta-estradiol - cell viability counter screen (AID 1259241); further: nearly all actives have a fitted effect of over 40% in size
Summary of the method: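 The cell line endogenously expresses full-length ER-alpha and carries four EREs driving luciferase. Cells are cultured 5 days hormone-free, treated 22 hr with compounds and 0.1 nM estradiol, then viability is read by fluorescence.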

[14] = qHTS assay to identify small molecule agonists of the sonic hedgehog signaling (Shh) pathway - cell viability counter screen (AID 1259366); further: nearly all actives have a fitted effect of over 50% in size
Summary of the method: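 Viability measured fluorometrically (CellTiter-Fluor, 1hr, 37C) in 3T3 Gli1-Luc reporter cells after 23hr compound exposure within a 24hr incubation at 37C/5% CO2.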

[15] = A CellTox Green Cytotoxicity Assay to monitor cytotoxicity in HepG2 cells - 32 hour (AID 1224883); further: nearly all actives have a fitted effect of over 50% in size; further: potency means the concentration at half of the fitted maximal effect
Summary of the method: as §3

[16] = qHTS RealTime-Glo MT Cell Viability Assay in HEK293 cells - 24 hour (AID 1224886); further: nearly all actives have a fitted effect of over 50% in size; further: potency means the concentration at half of the fitted maximal effect
Summary of the method: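 HEK293 cells were seeded at 600 cells/well together with NanoLuc luciferase and cell-permeant prosubstrate, preincubated 5 h at 37 C/5% CO2, then given compound in DMSO by pintool. Luminescence from viable-cell prosubstrate reduction was read repeatedly over 40 h.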

[17] = A CellTox Green Cytotoxicity Assay to monitor cytotoxicity in HepG2 cells - 0 hour (AID 1224882); further: nearly all actives have a fitted effect of over 35% in size
Summary of the method: as §3

[18] = qHTS assay to identify small molecule phospholipidosis (PLD) inducers (AID 1259344; active means well fitted curve in the direction sought with a large enough effect; an effect the other way counts as inactive or inconclusive)
Summary of the method: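 Quantitative HTS in HepG2: compound plus LipidTOX Red dye for 24 h, paraformaldehyde fixation with Hoechst 33342, widefield high-content imaging; amiodarone as positive and DMSO as negative control.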

[19] = target: Estrogen receptor (Homo sapiens) (UniProt P03372); test: qHTS assay to identify small molecule antagonists of the estrogen receptor alpha (ER-alpha) signaling pathway using the BG1 cell line in the presence of 0.1 nM 17-beta-estradiol (AID 1259244); further: nearly all actives have a fitted effect of over 50% in size
Summary of the method: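 Cells: VM7Luc4E2, endogenous ER-alpha, 4x ERE-luc stable. Pre-culture 5 d, phenol red-free, charcoal-stripped FBS. Plated 24 h, compound + E2 0.1 nM final, 22 h 37C/5% CO2. Readout ONE-Glo luminescence.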

Chain of Estrogen receptor (Homo sapiens) (P03372 whole entry, looked up): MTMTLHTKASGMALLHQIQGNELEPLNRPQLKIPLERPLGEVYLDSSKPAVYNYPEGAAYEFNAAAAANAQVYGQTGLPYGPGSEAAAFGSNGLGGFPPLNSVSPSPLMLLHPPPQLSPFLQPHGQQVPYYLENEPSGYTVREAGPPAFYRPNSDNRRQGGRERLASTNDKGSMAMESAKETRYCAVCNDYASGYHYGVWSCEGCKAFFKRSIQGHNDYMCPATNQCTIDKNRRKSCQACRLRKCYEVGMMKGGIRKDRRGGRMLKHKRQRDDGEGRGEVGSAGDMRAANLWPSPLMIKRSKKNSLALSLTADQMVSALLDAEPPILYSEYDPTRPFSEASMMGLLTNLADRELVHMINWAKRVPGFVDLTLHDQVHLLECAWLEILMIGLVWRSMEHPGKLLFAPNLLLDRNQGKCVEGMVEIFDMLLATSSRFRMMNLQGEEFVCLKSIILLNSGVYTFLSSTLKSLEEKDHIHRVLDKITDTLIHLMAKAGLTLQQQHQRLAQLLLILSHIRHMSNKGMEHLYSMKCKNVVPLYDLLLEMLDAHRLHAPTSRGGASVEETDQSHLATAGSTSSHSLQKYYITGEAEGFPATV

| SMILES | Potency [1] | Potency [2] | Potency [3] | Potency [4] | Potency [5] | Potency [6] | Potency [7] | Potency [8] | Potency [9] | Potency [10] | Potency [11] | Potency [12] | Potency [13] | Potency [14] | Potency [15] | Potency [16] | Potency [17] | outcome [18] | Potency [19] | PLD induction [18] |
| --- | --- | --- | --- | --- | --- | --- | --- | --- | --- | --- | --- | --- | --- | --- | --- | --- | --- | --- | --- | --- |
| c1ccc2c(c1)cc1ccc3cccc4ccc2c1c34 | inactive | inactive | inactive | inactive | inactive | inactive | inactive | inactive | inactive | inactive | inactive |  |  |  |  |  |  |  |  |  |
| CNC(=O)Oc1cc(C)cc(C(C)C)c1 | inactive | inactive | inactive | inactive | inactive | inactive | inactive | inactive | inactive | inactive | inactive | inactive | inactive | inactive |  |  |  |  |  |  |
| CCc1cccc(C)c1N(C(=O)CCl)[C@@H](C)COC |  |  |  |  | inactive |  | inactive | inactive | inactive | inactive | inactive | inactive | inactive | inactive | 43.6 µM (active) | inactive |  |  |  |  |
| COc1ccc2c3c1O[C@H]1[C@H](O)CC[C@H]4[C@@H](C2)N(C)CC[C@@]341 |  | inactive | inactive | inactive | inactive | inactive | inactive | inactive | inactive | inactive | inactive | inactive | inactive | inactive | inactive |  | inactive | inactive |  |  |
| C=CCOC(=O)c1ccccc1N |  | inactive | inactive | inactive | inactive | inactive | inactive |  | inactive | inactive | inactive |  | inactive | inactive | inactive | inactive | inactive |  | inactive |  |
| O=[N+]([O-])C(Br)Br |  | inactive | inactive |  | inactive | inactive | inactive | inactive | inactive | inactive | inactive |  | inactive | inactive |  | 55 µM (active) | inactive |  |  |  |
| Cc1c([N+](=O)[O-])cc2c(c1[N+](=O)[O-])C(C)(C)CC2(C)C |  |  | inactive |  | inactive |  | inactive |  | inactive | inactive | inactive | inactive | inactive | inactive |  | inactive |  |  |  |  |
| C[C@]12CC[C@H]3[C@@H](CCC4=CC(=O)CC[C@@H]43)[C@@H]1CC[C@@H]2OC(=O)CCc1ccco1 |  | inactive | inactive | inactive | inactive | inactive | inactive | inactive | inactive | inactive | inactive | inactive | inactive | inactive | inactive | inactive | inactive |  |  |  |
| O=[N+]([O-])c1ccc(Cl)c(Cl)c1Cl |  | inactive | inactive |  | inactive | inactive | inactive | inactive | inactive | inactive | inactive | inactive | inactive | inactive | inactive | inactive | inactive |  |  |  |
| CCCC[N+]1(C)CCCC1 (tested in a mixture with another compound) | inactive |  | inactive | inactive | inactive | inactive | inactive | inactive | inactive | inactive | inactive | inactive | inactive | inactive |  | inactive |  |  |  |  |
| Nc1c(Cl)c(Cl)c(Cl)c(Cl)c1Cl | inactive | inactive | inactive |  | inactive |  | inactive | inactive | inactive | inactive | inactive | inactive |  | inactive |  | inactive |  |  |  |  |
| O=C(N[C@@H]1N=C(c2ccccc2F)c2cccc3c2N(CC3)C1=O)c1cc2ccccc2[nH]1 | 6.01 µM (active) | 9.52 µM (active) |  | 5.35 µM (active) | inactive | 21.3 µM (active) | inactive |  | inactive | inactive | inactive | inactive |  | inactive | 19 µM (active) | inactive |  |  |  | -5.27% [at 0.306 µM] |
| Oc1ccc2[nH]cc(CCCCN3CC=C(c4ccccc4)CC3)c2c1 |  | inactive | inactive | inactive | inactive | inactive | inactive | inactive | inactive | inactive | inactive | 8.49 µM (active) | inactive |  | 23.9 µM (active) | 19 µM (active) | inactive | inactive |  |  |
